In the library only some 19% were active in any assay of this set; here they are far more common.
TGFb inhibitor = qHTS for Inhibitors of TGF-b; HepG2 CAGA-GFP TGF-b/SMAD3 reporter, GFP fluorescence, 18 h; TGF-beta stimulated, 500 pg/mL final; Potency, µM (top dose mostly 46.1 µM), for the others: top-dose activity, negative = inhibition, hits mostly inhibitors; hit rate 1.2% among 410,000; also: potency is read from the fitted curve at half-maximal effect; % is scaled to controls: 0 for no effect and ±100 for the full control effect; nearly all actives have a fitted effect of over 65% in size
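HEPG2 CAGA-GFP reporter cells (1000/well, DMEM with 1% FBS) received compounds, then recombinant TGF-beta at 500 pg/mL final for 18 hours at 37 degrees C. Per-cell GFP summed per well was normalised to unstimulated and stimulated DMSO controls before curve fitting.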
HepG2 viability = qHTS for Inhibitors of TGF-b: Cytotox Counterscreen. HepG2 CAGA-GFP viability, ATP luminescence, 18 h. Potency, µM (top dose mostly 46.1 µM), for the others: at the top dose activity change, negative = cytotoxicity, actives largely listed as cytotoxic. hit rate 0.76% among 410,000; also: potency is read from the fitted curve at half-maximal effect
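HepG2 CAGA-GFP cells (1000/well, DMEM with 1% FBS) received compound, then TGF-beta at 500 pg/mL final, and were incubated 18 hours at 37 degrees C. Viability was read by CellTiter-Glo luminescence. Media-only wells were set as complete cell-killing and DMSO as no toxicity.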
TDP1 cell CPT = qHTS for Inhibitors of human tyrosyl-DNA phosphodiesterase 1 (TDP1): qHTS in cells in presence of CPT; chicken DT40 Tdp1-/-;hTDP1 cells + 20 nM CPT, ATP luminescence, 48 h; Potency, µM (top dose mostly 46.2 µM), for the others: at the highest dose activity change, negative = growth inhibition, hits mostly inhibitors; hit rate 12% among 420,000; AID 686979, 2013; also: potency is read from the fitted curve at half-maximal effect; % is scaled to controls: 0 for no effect and ±100 for the full control effect; nearly all actives have a fitted effect of over 55% in size
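Cell growth measured by CellTiter-Glo luminescence after a minimum 48 h, 37 C compound exposure with 20 nM CPT in Tdp1-knockout DT40 cells stably expressing hTDP1, seeded 400/well; qHTS titration format.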
IL1B secr inh = qHTS for Inhibitors of Inflammasome Signaling: IL-1-beta AlphaLISA Primary Screen. THP-1 LPS/ATP IL-1B secretion, AlphaLISA, 16 h; active compounds read low. activity change, % at 57.5 µM. hit rate 4.7% among 360,000. AID 743279, 2014; in the data active = activity change below about -50%; inconclusive = mostly about -30% to -49%; also: % is scaled to controls: 0 for no effect and ±100 for the full control effect
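THP-1 cells pretreated 1 hr with compounds (up to 57.5 uM final), then stimulated with LPS (250 ng/mL final) plus ATP (1.25 mM final); secreted IL-1B measured by AlphaLISA after 16 hr, decreased signal indicating inhibition.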
TDP1 inh = qHTS Assay for Inhibitors of Tyrosyl-DNA Phosphodiesterase (TDP1); hit rate 0.28% among 350,000; AID 485290, 2010; Potency, µM (top dose mostly 130 µM), for the others: top-dose activity change, negative = inhibition, hits mostly inhibitors; Tyrosyl-DNA phosphodiesterase 1 (Homo sapiens), Q9NUW8; recombinant TDP1, AlphaScreen DNA substrate cleavage; also: potency is read from the fitted curve at half-maximal effect; % is scaled to controls: 0 for no effect and ±100 for the full control effect; nearly all actives have a fitted effect of over 40% in size
Target sequence (Q9NUW8 whole entry, looked up): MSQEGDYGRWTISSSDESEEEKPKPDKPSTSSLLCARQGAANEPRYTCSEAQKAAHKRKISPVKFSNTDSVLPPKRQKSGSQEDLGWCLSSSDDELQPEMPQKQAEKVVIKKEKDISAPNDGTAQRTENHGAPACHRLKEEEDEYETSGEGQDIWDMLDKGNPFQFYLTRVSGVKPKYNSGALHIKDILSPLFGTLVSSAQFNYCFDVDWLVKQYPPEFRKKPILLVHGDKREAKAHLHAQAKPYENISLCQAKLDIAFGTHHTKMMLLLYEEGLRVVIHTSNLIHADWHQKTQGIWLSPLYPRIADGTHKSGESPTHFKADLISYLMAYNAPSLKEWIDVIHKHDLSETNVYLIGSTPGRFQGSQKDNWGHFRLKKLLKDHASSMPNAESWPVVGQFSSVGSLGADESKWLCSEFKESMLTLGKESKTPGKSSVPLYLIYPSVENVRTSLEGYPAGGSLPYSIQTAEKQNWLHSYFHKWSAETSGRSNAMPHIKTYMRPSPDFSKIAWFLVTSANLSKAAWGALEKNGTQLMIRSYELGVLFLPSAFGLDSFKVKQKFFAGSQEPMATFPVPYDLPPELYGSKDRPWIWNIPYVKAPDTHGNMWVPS
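Signal: AlphaScreen proximity between streptavidin donor and anti-FITC acceptor beads on intact substrate. Reaction: Tdp1 1 nM, substrate 15 nM final, 5 min RT after 15 min compound preincubation.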
DT40 TDP1 no CPT = qHTS for Inhibitors of human tyrosyl-DNA phosphodiesterase 1 (TDP1): qHTS in cells in absence of CPT | Potency, µM (series often up to 46.2 µM), for inactives: top-dose activity change, negative = growth inhibition, actives largely listed as inhibitors | AID 686978, 2013 | hit rate 15% among 420,000 | DT40 Tdp1-/- hTDP1 cells, no CPT, ATP luminescence, 48 h; also: potency is read from the fitted curve at half-maximal effect; % is scaled to controls: 0 for no effect and ±100 for the full control effect; nearly all actives have a fitted effect of over 55% in size
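Readout: luminescence from CellTiter-Glo after 30 min in the dark at RT. Cells: DT40 Tdp1-/- with stable hTDP1, 400/well. Exposure: compounds alone, ≥48 hr, 37 °C.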
An asterisk follows results filed as active; [ ] = dose if it differs, or a comment. Unless noted, calls follow the shape of the dose curve; as a rule, active = well fitted curve in the direction sought with a large enough effect; inconclusive = small, poorly fitted or top-dose-only effect, or another doubt; inactive = no such curve, though single readings can be large; an effect the other way counts as inactive or inconclusive.

What do the screens show for `COc1ccc(CCNC(=O)c2ccc(Cn3c(=O)c4cccn4c4cccnc43)cc2)cc1OC`?
TGFb inhibitor: -20%; HepG2 viability: -26%; TDP1 cell CPT: -19%; TDP1 inh: -5%; DT40 TDP1 no CPT: inconclusive

What do the screens show for `CCOC(=O)c1ccc(CN(Cc2ccc(C)cc2)S(=O)(=O)c2ccc(F)c(C(=O)Nc3ccc(C)c(F)c3)c2)cc1`?
TGFb inhibitor: -11%; HepG2 viability: -4%; TDP1 cell CPT: -6%; TDP1 inh: -3%; DT40 TDP1 no CPT: -17%

How did COc1cccc(OC)c1C1=Nn2c(nnc2-c2ccccc2C)SC1 do in these assays?
TDP1 inh: 11%

How did CCOCCOC(=O)C1=C(C)N(C)C(=O)NC1c1ccccc1Cl (centres undefined) do in these assays?
TGFb inhibitor: -4%; HepG2 viability: -9%; TDP1 cell CPT: -24%; IL1B secr inh: 0; TDP1 inh: 5%; DT40 TDP1 no CPT: -23%

Results for COc1ccccc1-c1cc(C(=O)Nc2cc(OC)c(OC)c(OC)c2)no1 ?
TGFb inhibitor: 27%; HepG2 viability: -16%; TDP1 cell CPT: 0.52µM*; TDP1 inh: 6%; DT40 TDP1 no CPT: 0.65µM*

Results for CC(C)Oc1ccc(CN2CCCC(CO)(Cc3ccc(F)cc3)C2)cc1 (centres undefined) ?
TGFb inhibitor: -26%; HepG2 viability: -37%; TDP1 cell CPT: inconclusive; IL1B secr inh: -72*; TDP1 inh: 2%; DT40 TDP1 no CPT: inconclusive

How did O=c1c2ccccc2c(C=NCc2ccccn2)c(O)n1-c1ccccc1 do in these assays?
TGFb inhibitor: 2%; HepG2 viability: 8%; TDP1 cell CPT: -25%; IL1B secr inh: -9; TDP1 inh: 5%; DT40 TDP1 no CPT: inconclusive

How did O=[N+]([O-])c1ccc(/C=N/Nc2ccc3ccccc3c2)o1 do in these assays?
TGFb inhibitor: -24%; HepG2 viability: 3%; TDP1 cell CPT: inconclusive; IL1B secr inh: -9; TDP1 inh: 12%; DT40 TDP1 no CPT: -30%

Results for CN(Cc1nccs1)C(=O)c1cc(COc2cccc3cnccc23)on1 ?
TGFb inhibitor: -8%; HepG2 viability: -23%; TDP1 cell CPT: 7.3µM*; IL1B secr inh: -15; TDP1 inh: 5%; DT40 TDP1 no CPT: 10µM*

Results for Cc1ccc(C(=O)C(C)OC(=O)CCN=C2NS(=O)(=O)c3ccccc32)cc1 (centres undefined) ?
TGFb inhibitor: -24%; HepG2 viability: -9%; TDP1 cell CPT: -13%; IL1B secr inh: 9; TDP1 inh: 2%; DT40 TDP1 no CPT: -15%

How did Cc1cc(C)cc(N(CC(=O)Nc2ccccc2-c2ccccc2)S(=O)(=O)c2ccccc2)c1 do in these assays?
TGFb inhibitor: -30%; HepG2 viability: 33%; TDP1 cell CPT: -28%; IL1B secr inh: 11; TDP1 inh: -3%; DT40 TDP1 no CPT: inconclusive

How did CCN(CC)C(=O)c1sc2c(c1C)c(=O)n(Cc1ccccc1)c(=O)n2Cc1ccc(Cl)cc1 do in these assays?
TGFb inhibitor: -17%; HepG2 viability: -18%; TDP1 cell CPT: inconclusive; TDP1 inh: 5%; DT40 TDP1 no CPT: 4.6µM*

Results for O=C1C(Nc2ccccc2)=CC(c2ccc(Br)cc2)N1c1ccccc1 (centres undefined) ?
TGFb inhibitor: 2%; HepG2 viability: 2%; TDP1 cell CPT: inconclusive; DT40 TDP1 no CPT: -23%

What do the screens show for `Cc1ccc(Cc2c(-c3ccccc3)nc3cc(C)ccn23)cc1`?
TGFb inhibitor: inconclusive; HepG2 viability: -30%; TDP1 cell CPT: 16µM*; IL1B secr inh: 20; DT40 TDP1 no CPT: 18µM*

Results for Cc1cccc(-n2c(C)nc3cc(C(=O)NC4CCCCCC4)ccc32)c1 ?
TGFb inhibitor: 12%; HepG2 viability: -24%; TDP1 cell CPT: 13µM*; TDP1 inh: 10%; DT40 TDP1 no CPT: 23µM*

What do the screens show for `COc1ccc(OC)c(-c2csc(NC(=O)Cc3ccc(F)cc3)n2)c1`?
TGFb inhibitor: inconclusive; HepG2 viability: 19%; TDP1 cell CPT: -1%; IL1B secr inh: -69*; DT40 TDP1 no CPT: inconclusive

How did CCc1c(C)sc(NC(=O)CSc2nc3c(c(C(F)(F)F)n2)CCc2ccccc2-3)c1C#N do in these assays?
TGFb inhibitor: -12%; HepG2 viability: -5%; TDP1 cell CPT: 21µM*; IL1B secr inh: 20; TDP1 inh: -3%; DT40 TDP1 no CPT: inconclusive

Results for Cc1ccccc1C(=O)NNC(=S)NC(=O)c1cccs1 ?
TGFb inhibitor: inconclusive; HepG2 viability: -25%; TDP1 cell CPT: 21µM*; IL1B secr inh: 76; TDP1 inh: 4%; DT40 TDP1 no CPT: 18µM*

What do the screens show for `Cc1ccc(Nc2cc(C)nn2-c2nc(C)cc(=O)[nH]2)cc1`?
TGFb inhibitor: 2.2µM*; HepG2 viability: -27%; TDP1 cell CPT: 0.79µM*; IL1B secr inh: -110*; TDP1 inh: 9%; DT40 TDP1 no CPT: 0.56µM*

How did O=C(Nc1c(Cl)ccc2nsnc12)c1ccc(Br)o1 do in these assays?
TGFb inhibitor: -2%; HepG2 viability: -19%; TDP1 cell CPT: -19%; IL1B secr inh: -12; DT40 TDP1 no CPT: -27%

Results for O=C(NCCCn1ccnc1)C(=O)Nc1ccccc1 ?
TGFb inhibitor: 0%; HepG2 viability: -14%; TDP1 cell CPT: 16µM*; IL1B secr inh: 13; TDP1 inh: 5%; DT40 TDP1 no CPT: inconclusive

How did CCCc1nc(SCC(=O)N2CCCc3ccccc32)c2c(=O)n(C)c(=O)n(C)c2n1 do in these assays?
TGFb inhibitor: inconclusive; HepG2 viability: -7%; TDP1 cell CPT: 26µM*; IL1B secr inh: 59; TDP1 inh: 1%; DT40 TDP1 no CPT: 23µM*

How did CCOCCCNC(=O)c1c[nH]c2ccc(C)cc2c1=O do in these assays?
TGFb inhibitor: 9%; HepG2 viability: -20%; TDP1 cell CPT: 1%; IL1B secr inh: -10; TDP1 inh: 2%; DT40 TDP1 no CPT: -27%

Results for O=C(CSc1nnc(CNC(=O)c2c(F)cccc2Cl)o1)Nc1cccc(F)c1 ?
TGFb inhibitor: -23%; HepG2 viability: -3%; TDP1 cell CPT: inconclusive; TDP1 inh: 0%; DT40 TDP1 no CPT: inconclusive

How did CCN1C[C@@H]2[C@@H]3C(=O)N(Cc4ccccc4)C(=O)[C@@H]3[C@](Cc3ccccc3)(C1=O)N2C(=O)c1ccc(Cl)c(Cl)c1 do in these assays?
TGFb inhibitor: -1%; HepG2 viability: -16%; TDP1 cell CPT: inconclusive; IL1B secr inh: -29; DT40 TDP1 no CPT: inconclusive

Screening results as filed in PubChem.
